The values that follow come from PubChem BioAssay.

The target in one test is Albumin (Bos taurus) (UniProt P02769). The experiment in a line: bovine serum albumin binders on microarray, profiling panel, artefact control for SMM control protein annotation, biochemical, small-molecule microarray, Alexa647 label, 635/667 nm fluorescence (AID 1118).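 Further: score merges 667 nm emission intensity and signal-to-noise per printed compound spot.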 The settings on record: BSA-A647 binding, fluorescence 635 nm, higher = more signal.
Chain of Albumin (Bos taurus) (P02769 whole entry, looked up): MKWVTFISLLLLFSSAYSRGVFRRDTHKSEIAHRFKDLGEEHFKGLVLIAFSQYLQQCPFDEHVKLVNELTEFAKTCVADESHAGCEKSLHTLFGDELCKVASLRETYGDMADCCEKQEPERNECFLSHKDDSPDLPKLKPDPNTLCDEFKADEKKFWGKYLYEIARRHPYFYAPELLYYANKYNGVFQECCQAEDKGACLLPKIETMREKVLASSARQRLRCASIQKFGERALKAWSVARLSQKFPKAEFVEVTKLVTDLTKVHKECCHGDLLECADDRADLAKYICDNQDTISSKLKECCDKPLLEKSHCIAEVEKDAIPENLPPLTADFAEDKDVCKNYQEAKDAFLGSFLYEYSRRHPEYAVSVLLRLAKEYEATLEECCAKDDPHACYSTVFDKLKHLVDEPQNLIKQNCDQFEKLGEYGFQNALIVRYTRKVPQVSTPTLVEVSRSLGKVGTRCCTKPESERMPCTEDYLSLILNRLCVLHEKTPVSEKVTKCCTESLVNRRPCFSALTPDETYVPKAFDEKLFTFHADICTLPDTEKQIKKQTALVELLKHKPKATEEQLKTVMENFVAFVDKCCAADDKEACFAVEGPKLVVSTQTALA
Test [1] can be described thus: small-molecule microarray binders of probe aXIP, primary screen, biochemical, NeuroSMM set, 635/667 nm fluorescence (AID 1119).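 Further: probe is the protein aXip251-270 applied at 1 µg/mL to compound-printed slides; binding of probe to printed compounds measured as 667 nm fluorescence plus signal to noise.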 To be noted: higher = more signal, called active from +8 up or from −8 down.
The nature of test [2]: small-molecule binders of probe aNOTCH3, primary screen, biochemical, small-molecule microarray, 635/667 nm fluorescence (AID 1120).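 Further: probe is a biotin-tagged antibody raised against NOTCH3 rather than NOTCH3 protein; score merges spot fluorescence near 667 nm with spot signal to noise.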 To be noted: higher = more signal.
The nature of test [3]: small-molecule binders of probe aNOTCH2, primary screen, biochemical, small-molecule microarray, 635/667 nm fluorescence (AID 1121).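 Further: score merges feature fluorescence read at 667 nm with its signal to noise.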 The settings on record: higher = more signal.
The target of test [4] is Carbonic anhydrase 2 (Homo sapiens) (UniProt P00918). The experiment in a line: CAII small-molecule binders, profiling panel, biochemical, small-molecule microarray, Alexa647-labelled CAII (AID 1122). The settings on record: CAII-A647 binding fluorescence, higher = more signal.
The nature of test [5]: COS7 lysate on small-molecule microarray, probe aHis, 635 nm (AID 1123).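 Further: z-score combines 667nm fluorescence intensity with signal-to-noise per printed compound spot.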 To be noted: COS7 cell lysate, fluorescence, higher = more signal.
Test [6] is described as follows: compound binding in COS7 lysate, probe aLAP1, primary screen, cell lysate, small-molecule microarray (AID 1124).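 Further: lysate comes from COS7 cells expressing LAP1 and is applied at 0.3 µg/mL; score merges spot fluorescence near 667 nm with signal-to-noise over triplicate slides.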 The settings on record: probe aLAP1, fluorescence, higher = more signal.
For the next test, the system named is Sam68 (KHDRBS1). Briefly: Sam68 small-molecule binders, primary screen, biochemical, small-molecule microarray, 635 nm fluorescence (AID 1125).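 Further: score merges 667 nm channel intensity with signal to noise over triplicate slides.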 To be noted: small-molecule microarray binding, higher = more signal.
The subject of test [7] is Chordin-like protein 2 (CHRDL2). Briefly: CHRDL2 small-molecule binders, primary screen, biochemical, small-molecule microarray, 635 nm fluorescence (AID 1126).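 Further: printed compound slides probed with Chrdl2 protein at 4 µg/mL for 1 h at 4 C; score merges 667 nm emission intensity with signal to noise over three replicate slides.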 To be noted: small-molecule microarray binding, fluorescence 635 nm; higher = more signal.
The target in test [8] is Concanavalin-A (Canavalia ensiformis) (UniProt P02866). The experiment in a line: ConA small-molecule binders, primary screen, artefact control for SMM control protein annotation, biochemical, small-molecule microarray, Alexa647 label, 635 nm (AID 1127).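 Further: z combines 667 nm emission intensity with signal-to-noise across three replicate slides.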 The settings on record: ConA-A647 binding fluorescence, higher = more signal.
Chain of Concanavalin-A (Canavalia ensiformis) (P02866 whole entry, looked up): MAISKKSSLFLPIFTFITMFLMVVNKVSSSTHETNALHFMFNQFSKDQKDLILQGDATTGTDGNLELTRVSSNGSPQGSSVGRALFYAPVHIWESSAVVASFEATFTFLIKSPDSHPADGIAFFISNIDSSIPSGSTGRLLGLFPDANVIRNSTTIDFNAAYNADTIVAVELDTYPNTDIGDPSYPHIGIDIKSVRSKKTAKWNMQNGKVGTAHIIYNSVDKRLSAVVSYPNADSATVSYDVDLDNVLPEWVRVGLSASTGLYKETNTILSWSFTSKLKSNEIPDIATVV
Test [9] in a line: anti-His antibody binders, primary screen, artefact control for SMM control protein annotation, biochemical, small-molecule microarray, 635 nm fluorescence (AID 1128).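 Further: score merges feature fluorescence with signal-to-noise for each printed compound spot.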 To be noted: anti-His Alexa647 antibody binding, higher = more signal.
The test system of test [10] is Human papillomavirus type 1a E7 protein (residues 1-88). The experiment in a line: HPV1a E7 small-molecule binders, primary screen, biochemical, small-molecule microarray, residues 1-88, 635 nm (AID 1129). The settings on record: small-molecule microarray binding, fluorescence 635 nm; higher = more signal.
Test [11] addresses Focal adhesion kinase 1 (Homo sapiens) (UniProt Q05397). Briefly: small-molecule microarray binders of FAK, primary screen, biochemical, 635/667 nm fluorescence, BSA, DTT (AID 1130).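 Further: composite of spot emission at 667 nm and signal to noise over triplicate slides.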 To be noted: PTK2 binding, 635 nm fluorescence, higher = more signal.
Test [12] has as its system Fibrinogen (Alexa647-labelled). Briefly: fibrinogen binders on compound microarrays, profiling panel, artefact control for SMM control-protein annotation, biochemical, small-molecule microarray, 635/667 nm fluorescence (AID 1131).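 Further: z-score merges 667 nm fluorescence with per-spot signal-to-noise over triplicate slides.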 To be noted: fibrinogen-A647 binding fluorescence, higher = more signal.
Test [13] deals with Follistatin (Homo sapiens) (UniProt P19883). Briefly: follistatin binders on small-molecule microarrays, primary screen, biochemical, small-molecule microarray, 635/667 nm fluorescence (AID 1132). To be noted: FST binding, 635 nm fluorescence, higher = more signal.
Chain of Follistatin (Homo sapiens) (P19883 whole entry, looked up): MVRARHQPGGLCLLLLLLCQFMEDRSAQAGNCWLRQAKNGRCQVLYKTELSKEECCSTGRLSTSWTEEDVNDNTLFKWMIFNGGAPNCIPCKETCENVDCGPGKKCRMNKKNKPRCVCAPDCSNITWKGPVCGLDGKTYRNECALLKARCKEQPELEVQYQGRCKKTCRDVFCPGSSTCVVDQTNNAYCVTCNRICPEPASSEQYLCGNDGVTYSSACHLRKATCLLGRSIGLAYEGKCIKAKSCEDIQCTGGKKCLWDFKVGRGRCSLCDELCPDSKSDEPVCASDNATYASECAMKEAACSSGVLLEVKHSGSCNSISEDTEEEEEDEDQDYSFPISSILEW
Test [14] has as its target Fibroblast growth factor 2 (Homo sapiens) (UniProt P09038). Briefly: FGF2 binders on small-molecule microarrays, primary screen, biochemical, small-molecule microarray, 635/667 nm fluorescence (AID 1133). To be noted: small-molecule microarray binding, FGF2, fluorescence 635/667; higher = more signal.
Test [15] in a line: mitochondrial membrane potential change in A549 cells, profiling panel, cell-based, JC-1 fluorescence, basal, 24 h, 100 nL (AID 1138).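 Further: A549 lung adenocarcinoma cells under basal conditions with no added stimulus; test concentration not given here.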 The settings on record: higher = more signal.
A further test deals with Lefty1. The experiment in a line: Lefty1 binders on small-molecule microarrays, primary screen, biochemical, small-molecule microarray, 635/667 nm fluorescence (AID 1139). The settings on record: small-molecule microarray binding, fluorescence 635/667; higher = more signal.
For test [16], the system named is wheat germ agglutinin (Triticum aestivum), Alexa647-labelled. Briefly: wheat germ agglutinin binders on compound microarrays, profiling panel, artefact control for SMM control-protein annotation, biochemical, small-molecule microarray, 635/667 nm fluorescence (AID 1140).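 Further: score merges 667 nm feature emission with signal to noise over triplicate slides.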 The settings on record: WGA-A647 binding, 635 nm fluorescence, higher = more signal.
Test [17] concerns the target Luciferin 4-monooxygenase (Photinus pyralis) (UniProt P08659). Briefly: firefly luciferase enzyme inhibitors, primary screen, biochemical, luminescence, purified enzyme, 2006 set (AID 1141).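 Further: cell-free assay with purified firefly luciferase at 100 ng per well in PBS; test concentration not given here.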 The settings on record: SteadyGlo luminescence, 30 min, higher = more signal, called active from +8 up or from −8 down.

Activity calls are given as the source filed them.

Chain of Fibroblast growth factor 2 (Homo sapiens) (P09038 whole entry, looked up): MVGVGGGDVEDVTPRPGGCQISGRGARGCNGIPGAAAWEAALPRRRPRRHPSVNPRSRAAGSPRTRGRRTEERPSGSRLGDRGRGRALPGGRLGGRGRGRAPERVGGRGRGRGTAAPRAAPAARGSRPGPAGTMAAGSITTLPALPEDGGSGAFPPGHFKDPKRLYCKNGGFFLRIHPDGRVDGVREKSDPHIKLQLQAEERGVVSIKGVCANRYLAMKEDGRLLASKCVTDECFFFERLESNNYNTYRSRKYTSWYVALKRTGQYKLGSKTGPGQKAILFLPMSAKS
Chain of Luciferin 4-monooxygenase (Photinus pyralis) (P08659 whole entry, looked up): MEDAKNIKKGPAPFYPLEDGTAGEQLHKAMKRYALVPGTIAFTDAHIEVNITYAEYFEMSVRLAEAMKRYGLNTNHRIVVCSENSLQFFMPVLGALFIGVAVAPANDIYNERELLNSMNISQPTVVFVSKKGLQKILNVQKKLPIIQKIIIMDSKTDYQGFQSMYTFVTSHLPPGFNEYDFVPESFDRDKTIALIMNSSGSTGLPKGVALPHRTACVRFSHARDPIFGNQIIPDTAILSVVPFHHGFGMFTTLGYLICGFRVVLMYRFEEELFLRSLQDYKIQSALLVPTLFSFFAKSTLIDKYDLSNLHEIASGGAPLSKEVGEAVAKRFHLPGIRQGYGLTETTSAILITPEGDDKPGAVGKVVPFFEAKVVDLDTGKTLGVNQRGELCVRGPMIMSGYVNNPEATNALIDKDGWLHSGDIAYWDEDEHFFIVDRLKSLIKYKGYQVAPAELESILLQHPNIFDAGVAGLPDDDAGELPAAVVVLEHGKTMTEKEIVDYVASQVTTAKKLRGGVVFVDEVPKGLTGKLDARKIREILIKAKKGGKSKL
Chain of Focal adhesion kinase 1 (Homo sapiens) (Q05397 whole entry, looked up): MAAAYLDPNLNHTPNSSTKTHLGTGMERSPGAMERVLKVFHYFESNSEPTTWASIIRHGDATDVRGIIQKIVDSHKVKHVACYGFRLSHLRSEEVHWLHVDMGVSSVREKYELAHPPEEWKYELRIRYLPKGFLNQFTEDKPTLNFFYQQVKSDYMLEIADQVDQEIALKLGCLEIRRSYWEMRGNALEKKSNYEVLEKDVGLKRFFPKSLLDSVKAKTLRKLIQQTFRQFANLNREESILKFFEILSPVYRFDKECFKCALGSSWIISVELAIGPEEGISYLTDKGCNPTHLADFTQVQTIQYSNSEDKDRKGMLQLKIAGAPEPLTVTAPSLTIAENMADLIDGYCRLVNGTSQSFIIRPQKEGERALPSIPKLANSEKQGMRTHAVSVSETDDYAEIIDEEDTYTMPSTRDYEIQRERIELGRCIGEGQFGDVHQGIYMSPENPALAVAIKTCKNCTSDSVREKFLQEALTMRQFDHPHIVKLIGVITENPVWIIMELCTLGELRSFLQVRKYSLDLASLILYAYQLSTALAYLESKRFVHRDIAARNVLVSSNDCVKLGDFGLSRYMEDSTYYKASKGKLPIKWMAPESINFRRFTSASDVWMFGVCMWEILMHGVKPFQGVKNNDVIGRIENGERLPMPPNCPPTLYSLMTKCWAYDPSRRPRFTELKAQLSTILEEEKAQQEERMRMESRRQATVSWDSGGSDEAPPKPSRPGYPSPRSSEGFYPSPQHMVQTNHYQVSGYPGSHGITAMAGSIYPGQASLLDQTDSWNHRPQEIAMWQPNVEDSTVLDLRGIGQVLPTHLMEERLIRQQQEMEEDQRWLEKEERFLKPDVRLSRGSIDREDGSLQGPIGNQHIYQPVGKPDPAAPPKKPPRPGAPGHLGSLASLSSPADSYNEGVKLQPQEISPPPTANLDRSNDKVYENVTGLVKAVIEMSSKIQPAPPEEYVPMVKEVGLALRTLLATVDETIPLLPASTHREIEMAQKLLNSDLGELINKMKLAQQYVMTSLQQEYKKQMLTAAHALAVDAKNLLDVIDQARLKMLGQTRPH

Turning to `C=C(C(=O)CC[C@@H](OC(C)=O)c1ccccc1OCCO)C(C)C`, the composite z-score with Albumin (Bos taurus) was -0.952; in test [2], -0.0647; in test [3] it was -0.167; in test [4] it was 0.664; in test [5], -0.152; in test [6] it was -0.0507. The composite z-score with Sam68 (KHDRBS1) was -0.247; in [7], -0.38; in test [8], -0.779; in test [9], 0.138; in test [10], -1.28; in test [11], -0.485. Besides, the composite z-score is -0.314 in test [12]; 0.164 in [13]; 0.398 in [14]; 0.342 in the test with Lefty1; -0.242 in test [16]. For the same molecule, the composite Z-score in test [1] was 0.222 (inactive). Also, the figures for the z-score in [15] and in test [17] were 1.29 and -1.35 (inactive), respectively.
Consider `CN1C=C(C(=O)OCCS(C)(=O)=O)C(C(=O)OCCS(C)(=O)=O)=CC(CCCO)=CC1c1cccs1` (stereo not given), for which the composite z-score with Albumin (Bos taurus) is -0.945; in [2] it was -0.132; in test [3] it was -0.0837; in test [4] it was -0.167; in test [5], -0.12; in test [6], 0.0548. Besides, the composite z-score in the test on Sam68 (KHDRBS1) is 1.13; in [7], 0.443; in test [8] it was -0.508; in test [9], 0.478; in test [10], 0.77; in test [11], 0.275. Besides, the composite z-score was -0.463 in test [12]; 0.775 in test [13]; 0.371 in test [14]; 1.07 in the test on Lefty1; -0.485 in test [16]. In addition, the composite Z-score in test [1] is 1.4 (inactive). Further, the z-score is 3.12 in test [15] and -1.52 (inactive) in test [17].
For `CC(C)N1CC=CC23O[C@@H]4/C=C\CCCOC(=O)C4[C@H]2C(=O)N(CCCO)[C@@H]3C1=O` (stereo not given in full), the composite z-score with Albumin (Bos taurus) was -1.17; in [2], -0.249; in test [3], -0.125; in test [4] it was 0.962; in [5], -0.0009; in test [6], -0.745. Moreover, the composite z-score in the test on Sam68 (KHDRBS1) is -0.594; in [7] it was -1.72; in [8], -0.564; in test [9], -0.936; in test [10] it was -1.26; in test [11], -0.134. In addition, the composite z-score was -1.72 in test [12]; -0.995 in test [13]; -1.23 in test [14]; -1.42 in the test with Lefty1; -0.965 in [16]. Moreover, the composite Z-score in test [1] was 1.73 (inactive). Moreover, the z-score in test [15] is 1.25; in test [17], -1.38 (inactive).
Regarding `O=C1N(CCS(=O)(=O)c2ccccc2)Cc2ccccc2[C@@H]2OC(c3ccc(OCCCO)cc3)=N[C@]12Cc1ccccc1`, the composite z-score with Albumin (Bos taurus) was -0.0444; in [2], 0.165; in test [3], 0.0042; in [4] it was 0.742; in [5], 2.84; in test [6], 0.599. Besides, the composite z-score worked out at 1.29 in the test with Sam68 (KHDRBS1); 0.286 in [7]; 1.13 in test [8]; 3.33 in test [9]; 1.27 in [10]; 0.526 in test [11]. The composite z-score in [12] worked out at 0.988; in test [13], 1.34; in [14], 1.68; in the test with Lefty1 it was 1.1; in [16], 1.23. The composite Z-score in [1] is 1.83 (inactive). The z-score in test [15] was -0.0106; in [17], -2.12 (inactive).
Consider `CCN(CC)c1ccc(N2CC=CC34O[C@@H]5C=CCOC(=O)[C@@H]5[C@H]3C(=O)N(C(C)CO)[C@@H]4C2=O)cc1` (stereo not given in full), for which the composite z-score with Albumin (Bos taurus) is -1.28; in test [2], -0.213; in test [3], -0.126; in [4], 0.0808; in test [5], -0.67; in test [6], 0.0745. For the same molecule, the composite z-score was -1.69 in the test with Sam68 (KHDRBS1); -1.35 in test [7]; -1.51 in test [8]; -1.34 in test [9]; -1.28 in test [10]; -1.02 in [11]. Moreover, the composite z-score is -2.61 in test [12]; -1.04 in test [13]; -1.13 in [14]; -1.65 with Lefty1; -1.07 in test [16]. In addition, in test [1], the composite Z-score was -0.237 (inactive). In addition, the z-score in test [15] is 1.39; in test [17] it was -0.822 (inactive).
`CC1CC/C=C\[C@H]2OC34C=CCN(C(C)C)C(=O)[C@H]3N(C(CO)C(C)C)C(=O)[C@@H]4C2C(=O)O1` (stereo not given in full): the composite z-score with Albumin (Bos taurus) is -0.314; in [2], -0.15; in test [3], -0.125; in test [4], 0.831; in test [5] it was 0.669; in test [6], -0.0978. Further, the composite z-score with Sam68 (KHDRBS1) was -1.57; in test [7], -1.36; in test [8], -2.39; in test [9] it was -1.64; in test [10] it was -2; in [11] it was 1. The composite z-score in test [12] was -1.9; in test [13] it was -0.459; in test [14] it was -0.294; in the test on Lefty1, -1.02; in test [16], -2.12. The composite Z-score in test [1] is -0.481 (inactive). Further, the values for the z-score in test [15] and in [17] were 1.01 and -1.3 (inactive), respectively.
